Test results published in PubChem BioAssay AID1578 (Sanford-Burnham Center for Chemical Genomics, 2009).
The campaign covered roughly 290,000 compounds. About 3,000 (1%) were called active. The sample as a whole holds a higher share of actives than the screen did. Values without a mark were called inactive. Rule as the data show it: active = inhibition mostly above about 36% (no sharp cut-off); inactive = mostly below about 34%.

Experiment: inhibition of NOD1-driven NF-kB reporter – cell-based, luminescence, uHTS, primary screen (AID 1578);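 also: HEK-293T reporter cells stimulated with the NOD1 agonist gamma-tri-DAP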
Details: NOD1-driven NF-kB luciferase reporter cells, at 4 µM, active compounds read high

SMILES | inhibition
O=C(CCS(=O)(=O)c1cc2c(cc1Cl)NC(=O)CO2)NCc1ccc(F)cc1 | -25.6%
N#C/C(=N\Nc1ccc(Cl)cc1)C(=O)c1ccccc1 | 66.9%
COc1ccc(S(=O)(=O)N2CCc3ccccc32)cc1C(=O)OCC(=O)c1c(N)n(C)c(=O)n(C)c1=O | -11.1%
CNc1ccccc1C(C)(C)c1cc(-c2cccc(OC)c2)no1 | 53.1% (active)
CCN(CC)C(=S)SCC(=O)c1ccccc1 | -25.7%
O=C1ON=C(c2ccccc2)/C1=C/c1ccc(-c2ccccc2[N+](=O)[O-])o1 | 46.2%
COc1ccccc1N(C(=O)c1ccco1)C(C(=O)NC1CCCC1)c1ccc(N2CCOCC2)cc1 (stereo unspecified) | 37.6%
CN1CCN(CC2(O)CCN(S(=O)(=O)c3ccc(Cl)cc3)CC2)CC1 | -21.7%
COC(=O)c1c(N)sc(C(=O)NCCc2ccccc2)c1C | 69.8% (active)
O=C(O)Cc1cc(I)c(Oc2ccc(O)c(I)c2)c(I)c1 | -16.4%
COc1cccc(NC(=O)C2CC(=O)N(C)C(=Nc3cccc(F)c3)S2)c1 (stereo unspecified) | 13.8%
CCc1ccc(OCc2nnc(SCCN3CCOCC3)n2CC)cc1 | -13.7%
CCCCCCn1c(CN2CCCCC2C)nc2c1c(=O)n(C)c(=O)n2C (stereo unspecified) | -20.6%
CCOC(=O)c1cnc(SCC(=O)Nc2ccc(N3CCOCC3)cc2)nc1N | -15%
Cc1ccc(-n2[nH]c(=O)c(-c3ccccn3)c2C)cc1 | 65.1% (active)
COc1ccc(-c2[nH]c(-c3ccc(C)cc3)nc2SCC(=O)Nc2nccs2)cc1 | -13.3%
C=CCc1cccc(/C=N/NC(=O)C(=O)Nc2ccc(C)cc2)c1O | -24.6%
CN(C)S(=O)(=O)Oc1ccccc1C(=O)Nc1cccc(C(F)(F)F)c1 | -19.2%
CCc1cc2c3c(c1)C(C)CC(C)(C)N3C(=O)C2=O (stereo unspecified) | -3.6%
C=CCOc1c(Br)cc(/C=C2\SC(=Nc3ccccc3)NC2=O)cc1OC | -29.6%
CCOc1ccc(NC(=O)c2cnsn2)cc1 | -6.3%
O=C(NC(=S)N1CCN(Cc2ccc3c(c2)OCO3)CC1)c1ccc(Cl)cc1 | -3.6%
COc1ccc(CS(=O)(=O)/C(Cl)=C(/Cl)C(=O)Nc2ccc(OC)nc2)cc1 | 78.4% (active)
CC(C)COC(=O)c1cccc2c1-c1ccccc1/C2=N\O | 14.1%

SMILES | inhibition
CN1CCN(C(c2ccc(C(F)(F)F)cc2)c2ccc3cccnc3c2O)CC1 (stereo unspecified) | 23.8%
O=C(NC(=S)Nc1cccc2cnccc12)c1ccccc1 | 80.9% (active)
COc1ccc(CCn2c(C)c(C(C)=O)c(C(C)=O)c2C)cc1OC | -23.3%
O=C(Cc1ccc(F)cc1)OCN1C(=O)c2ccccc2C1=O | 49.7% (active)
O=C(O)Cc1ccc(NC(=O)Cc2ccc3ccccc3c2)cc1 | -30.6%
Cc1nn(-c2ncc(C(F)(F)F)cc2Cl)c(=O)n1-c1c(F)cccc1F | -38.4%
CCN(CC1CCCN(CCc2cccc(F)c2)C1)C(=O)c1ccc(CSC)o1 (stereo unspecified) | -11%
O=C(NCCc1csc(-c2ccccc2)n1)c1c(F)cccc1F | -19.1%
COc1ccccc1N(C(=O)CCl)c1cn(C(C)=O)c2ccccc12 | 93% (active)
CCN1CCSc2ccc(C(=O)Nc3ccc(NC(C)=O)cc3)cc21 | 4%
COc1ccc(S(=O)(=O)Nc2cc(Sc3ncn[nH]3)c(O)c3ccccc23)cc1 | 93.1% (active)
Cc1ccc(-n2[nH]c(C)c(/C=N/NC(=O)c3ccc([N+](=O)[O-])cc3)c2=O)c(C)c1 | -20.9%
Cc1ccc(C(=O)N/C(=C\c2cccc([N+](=O)[O-])c2)C(=O)OCN2C(=O)c3ccccc3C2=O)cc1 | -36.4%
Cc1cc(=O)[nH]c(SCC(=O)Nc2ccc(Br)cc2)c1C#N | 67.2% (active)
O=C(N/N=C/c1ccc(OC(=O)c2cccc(F)c2)cc1)c1cccnc1 | -21%
O=C(O)c1cc(-c2ccco2)nc2ccccc12 | -13.5%
N#CCSc1nc2ccccc2c(=O)n1CCC(=O)NCCc1ccccc1 | 32.7%
O=C(Nc1ccc(Cl)cc1)Nc1nnc(-c2ccncc2)s1 | 67.3%
N#CC(C#N)=C1C=CC=CN1/C(=C\c1ccco1)C(=O)c1ccc(Br)cc1 | -10.9%
COc1ccc(OC)c(CCNC(=O)c2ccccc2NC(=O)C2=C(C)OCCS2)c1 | -12.2%
Cc1cccnc1NC(=O)c1cccc(S(=O)(=O)N2CCCc3ccccc32)c1 | -13%
COc1ccc(NC(=O)C2=C(C)NC(=S)NC2c2ccc(O)c(OC)c2)cc1 (stereo unspecified) | -36.2%
CC1Cc2cc(S(=O)(=O)N3CCC(C(N)=O)CC3)ccc2N1C(=O)C1CC1 (stereo unspecified) | -42.9%
Cc1ccc(OC(=O)c2ccncc2)c(C)c1 | -45.8%

SMILES | inhibition
Cc1ccc(C(=O)Nc2nc(C)c(C)s2)o1 | -44.9%
CCN(CC)S(=O)(=O)c1ccc2c(c1)c(=O)c(C(=O)NCCOC)cn2C | -12.6%
CC(=O)Nc1ccc(Br)c2ccccc12 | -4.6%
O=C(NC1CCCCC1)N1CCCC(CNS(=O)(=O)Cc2ccccc2)C1 (stereo unspecified) | -23.7%
COC(=O)c1cc(=O)n(Cc2ccc3c(c2)OCO3)c(=Nc2ccccc2)s1 | 73.6% (active)
O=C(Nc1ccc(Cl)cc1)Nc1cc([N+](=O)[O-])ccc1F | 30.3%
Cc1ccc(CCNS(=O)(=O)c2ccc3c(c2)NC(=O)CCS3)cc1 | -8.7%
COc1nc(Nc2ccccc2F)nc(OC)n1 | -28.1%
O=C(COC(=O)c1ccco1)Nc1ccccc1[N+](=O)[O-] | -4.7%
Cc1ccc(C(=O)CSc2nnc3ccccn23)c(C)c1 | 18.8%
O=[N+]([O-])c1ccc(Nc2ccccc2O)c2nonc12 | -3.2%
COc1ccc(-n2cc(CNC3CCOCC3)c(-c3cccc(F)c3)n2)cc1 | 21.8%
COCc1cc(C)nc(N2CCCCC2)c1C#N | -7.1%
CC(=O)Nc1ccc(NC(=O)[C@@H](NC(=O)N2C[C@H]3C[C@@H](C2)c2cccc(=O)n2C3)C(C)C)cc1 | -3.2%
Cc1cc(C)c2sc(N(CCN(C)C)C(=O)c3ccc4ccccc4c3)nc2c1 | -10.4%
Cc1[nH]n(-c2ncc(-c3ccccc3)s2)c(=O)c1C(c1ccc(Br)cc1)C(C#N)C#N (stereo unspecified) | 32.7%
COc1ccc(/C=N/NC(=O)C2C3CCCCC32)cc1OC (stereo unspecified) | -9.5%
COc1ccc(/C=C(\NC(=O)c2ccc(Cl)cc2)C(=O)NCCCn2ccnc2)cc1OC | 18.2%
O=[N+]([O-])c1cccc(-c2nc(-c3ccccc3)c(-c3cccs3)[nH]2)c1 | -1.1%
O=c1[nH]c([N+](=O)[O-])nn1C(c1ccccc1)c1ccccc1 | 6.5%
Cc1nsc(Nc2ccccc2)c1C#N | 16.5%
O=C1Cc2cc(S(=O)(=O)N3CCCCC3)ccc2N1 | -22.1%
CCCCCCCn1c(NC(=O)CC)nc2ccccc21 | 109% (active)
C=CCNC(=O)[C@@H]1CSC2c3ccc(OC)c(OC)c3C(=O)N21 (stereo partly specified) | -8.1%

SMILES | inhibition
COc1ccc(-c2[nH]ncc2CN2CCC(C(=O)N3CCOCC3)CC2)c(F)c1 | -28.9%
COc1cc(/C=C2/CC/C(=C/c3ccc(O)c(OC)c3)C2=O)ccc1O | 20.8%
Cc1cc(C(=O)CSc2nnc(-c3ccco3)o2)c(C)n1Cc1ccco1 | 3.1%
O=C1N/C(=N\c2ccccn2)SC1Cc1ccc(Cl)cc1 (stereo unspecified) | 103% (active)
COc1cc(/C=C(/Sc2nnc(-c3ccc(F)cc3)o2)C(=O)O)ccc1OC(F)F | -21.8%
O=C(Nc1nc2cc3c(cc2s1)OCCO3)c1ccc([N+](=O)[O-])o1 | -22.1%
CC(C)(C)c1ccc(Cn2c(=O)cnc3ccccc32)cc1 | 48.9% (active)
COc1ccccc1C(=O)NNC(=O)C1CCCO1 (stereo unspecified) | -10.6%
COc1ccc(/C=N/Nc2ccccn2)cc1OC | 1.4%
CN1/C(=C\C(=O)C[n+]2ccc3ccccc3c2)C(C)(C)c2ccccc21 | 47% (active)
Cc1nnc(NC(=O)c2nc(S(=O)(=O)Cc3ccccc3C)ncc2Cl)s1 | 41.7%
CCc1cccc2c(C(=O)COC(=O)c3ccccc3)c[nH]c12 | -19.8%
Cc1cc(C(=O)COC(=O)c2ccc(O)cc2)c(C)n1CC1COc2ccccc2O1 (stereo unspecified) | -9.9%
Cc1cccc2c(N)c3c(nc12)CCCC3 (tested in a mixture with another compound) | 53.2% (active)
NCCc1nnc(SCC(=O)Nc2ccc(Br)cc2)o1 | -15.9%
Cc1nc(Nc2nc(CSc3nc4ccccc4[nH]3)cc(=O)[nH]2)nc2ccccc12 | -5.7%
O=C(CSc1nccn1Cc1ccc(F)cc1)NC1CCCC1 | -2.9%
CCC(C)NC(=O)c1ccc2nc(Cc3ccc(OC)cc3)oc2c1 (stereo unspecified) | -14.9%
COc1ccc(O)c(CN2CCC(n3nccc3NC(=O)CCOc3ccccc3)CC2)c1 | -1.2%
CCCCNC1=CC(=O)C(=O)c2ccccc21 | -7.1%
O=S1(=O)CCOCCCN1Cc1ccccc1 | -16.6%
Cc1ccc(O)c(C=Nc2cc(C)ccc2O)c1 | -25.5%
CC(C)Cc1nnc(NC(=O)CCC(=O)NC2CCCc3ccccc32)s1 (stereo unspecified) | -25.2%
CCN(CC)C1CCN(C(=O)CCn2nnnc2CN2CCOCC2)C1 (stereo unspecified) | -54.3%
